From publication PMC4081100, “A DNA-binding-site landscape and regulatory network analysis for NAC transcription factors in Arabidopsis thaliana”

Key:
Assay in all cases: universal protein binding microarray (PBM); transcription factors of Arabidopsis thaliana; high values mean tight binding
GST-ANAC092(1-176) = molecular target: T1, GST-ANAC092(1-176) (Arabidopsis thaliana, UniProt Q9FKA0 1-176); details: protein: recombinant; tags: GST; chain copies: 2; dsDNA, one strand shown
T1 sequence: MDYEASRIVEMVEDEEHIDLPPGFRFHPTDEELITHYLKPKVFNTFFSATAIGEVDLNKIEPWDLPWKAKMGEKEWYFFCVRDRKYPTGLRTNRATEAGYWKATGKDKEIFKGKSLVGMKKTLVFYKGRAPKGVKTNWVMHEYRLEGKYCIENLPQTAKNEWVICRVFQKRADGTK
Method in brief: (§1)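 Cells were induced to make GST-tagged NAC-domain, full-length or DNA-binding-domain proteins, and zinc acetate was added for zinc-finger proteins. These proteins were purified on glutathione–Sepharose 4B, quantified by A280 or anti-GST western blot, and applied in duplicate at 200 to 500 nM final to custom all-10-mer Agilent 4 × 180K arrays that primer extension had made double-stranded. Binding is given as the normalised enrichment score (E-score) for scored gapped and ungapped 8-mers.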

GST-NTL6(1-168) = GST-NTL6(1-168) (Arabidopsis thaliana, UniProt Q9SCK6 1-168); details: protein: recombinant; tags: GST; chain copies: 2; dsDNA, one strand shown
Sequence of GST-NTL6(1-168) (Q9SCK6 1-168): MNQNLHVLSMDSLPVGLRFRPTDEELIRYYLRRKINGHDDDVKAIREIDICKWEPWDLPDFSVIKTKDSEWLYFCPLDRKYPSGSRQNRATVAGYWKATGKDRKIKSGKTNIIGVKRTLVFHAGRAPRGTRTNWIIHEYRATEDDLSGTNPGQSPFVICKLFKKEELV
Method in brief: as §1

GST-ANAC019 NAC domain = molecular target: T2, GST-ANAC019 NAC domain (Arabidopsis thaliana, UniProt Q9C932 14-162); details: protein: recombinant; tags: GST; chain copies: 2; dsDNA, one strand shown
T2 sequence: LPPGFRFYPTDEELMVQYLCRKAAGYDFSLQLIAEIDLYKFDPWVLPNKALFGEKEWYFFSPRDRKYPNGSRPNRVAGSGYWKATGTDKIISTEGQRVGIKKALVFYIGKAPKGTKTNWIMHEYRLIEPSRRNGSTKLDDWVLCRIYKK
Method in brief: as §1

GST-ANAC055(1-171) = molecular target: T3, GST-ANAC055(1-171) (Arabidopsis thaliana, UniProt Q9LDY8 1-171); details: protein: recombinant; tags: GST; chain copies: 2; dsDNA, one strand shown
T3 sequence: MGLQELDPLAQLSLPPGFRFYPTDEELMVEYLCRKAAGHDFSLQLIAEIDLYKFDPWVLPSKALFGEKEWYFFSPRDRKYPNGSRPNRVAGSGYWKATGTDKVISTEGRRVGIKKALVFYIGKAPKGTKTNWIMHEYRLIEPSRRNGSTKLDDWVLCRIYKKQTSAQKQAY
Method in brief: as §1

GST-ATAF1 NAC domain = molecular target: T4, GST-ATAF1 NAC domain (Arabidopsis thaliana, UniProt Q39013 7-158); details: protein: recombinant; tags: GST; chain copies: 2; dsDNA, one strand shown
T4 sequence: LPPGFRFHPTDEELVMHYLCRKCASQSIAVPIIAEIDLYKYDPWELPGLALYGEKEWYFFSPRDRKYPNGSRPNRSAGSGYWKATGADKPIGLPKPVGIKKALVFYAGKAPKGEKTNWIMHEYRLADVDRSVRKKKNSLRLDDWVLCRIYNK
Method in brief: as §1

[1] = molecular target: T5, GST-ANAC092(1-285) full length (Arabidopsis thaliana, UniProt Q9FKA0 1-285); details: protein: recombinant; tags: GST; chain copies: 2; dsDNA, one strand shown
T5 sequence: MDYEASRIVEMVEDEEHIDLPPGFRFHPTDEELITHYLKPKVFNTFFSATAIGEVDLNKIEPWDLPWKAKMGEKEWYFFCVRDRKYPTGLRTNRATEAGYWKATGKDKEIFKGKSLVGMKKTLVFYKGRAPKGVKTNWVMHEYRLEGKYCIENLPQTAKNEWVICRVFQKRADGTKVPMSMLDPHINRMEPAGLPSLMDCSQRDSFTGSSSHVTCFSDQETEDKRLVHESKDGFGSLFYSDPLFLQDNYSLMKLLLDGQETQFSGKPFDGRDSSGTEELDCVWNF
Method in brief: as §1

GST-NAP(1-166) = molecular target: T6, GST-NAP(1-166) (Arabidopsis thaliana, UniProt O49255 1-166); details: protein: recombinant; tags: GST; chain copies: 2; dsDNA, one strand shown
T6 sequence: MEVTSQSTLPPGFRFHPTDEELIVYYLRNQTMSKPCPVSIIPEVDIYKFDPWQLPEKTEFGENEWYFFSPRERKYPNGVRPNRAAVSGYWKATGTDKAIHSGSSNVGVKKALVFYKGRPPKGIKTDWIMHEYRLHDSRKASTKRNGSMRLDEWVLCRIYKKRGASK
Method in brief: as §1

GST-NST2(1-184) = molecular target: T7, GST-NST2(1-184) (Arabidopsis thaliana, UniProt Q9M274 1-184); details: protein: recombinant; tags: GST; chain copies: 2; dsDNA, one strand shown
T7 sequence: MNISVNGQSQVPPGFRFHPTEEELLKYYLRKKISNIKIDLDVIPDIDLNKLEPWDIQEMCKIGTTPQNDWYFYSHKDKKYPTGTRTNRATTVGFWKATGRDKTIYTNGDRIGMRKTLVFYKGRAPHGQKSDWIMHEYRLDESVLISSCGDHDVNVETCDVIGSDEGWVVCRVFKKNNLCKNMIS
Method in brief: as §1

GST-SND1(1-203) = molecular target: T8, GST-SND1(1-203) (Arabidopsis thaliana, UniProt Q9LPI7 1-203); details: protein: recombinant; tags: GST; chain copies: 2; dsDNA, one strand shown
T8 sequence: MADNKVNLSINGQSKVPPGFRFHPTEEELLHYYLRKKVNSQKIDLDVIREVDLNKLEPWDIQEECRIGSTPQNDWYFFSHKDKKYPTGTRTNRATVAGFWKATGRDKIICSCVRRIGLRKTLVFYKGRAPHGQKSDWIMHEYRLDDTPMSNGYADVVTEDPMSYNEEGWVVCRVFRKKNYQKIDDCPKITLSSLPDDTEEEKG
Method in brief: as §1

GST-VND3 NAC domain = molecular target: T9, GST-VND3 NAC domain (Arabidopsis thaliana, UniProt Q9FH59 12-162); details: protein: recombinant; tags: GST; chain copies: 2; dsDNA, one strand shown
T9 sequence: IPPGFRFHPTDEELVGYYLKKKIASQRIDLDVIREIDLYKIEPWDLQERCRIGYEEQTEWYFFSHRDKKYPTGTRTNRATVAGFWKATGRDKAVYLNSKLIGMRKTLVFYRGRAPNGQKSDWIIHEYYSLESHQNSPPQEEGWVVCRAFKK
Method in brief: as §1

GST-VND7 NAC domain = molecular target: T10, GST-VND7 NAC domain (Arabidopsis thaliana, UniProt Q9C8W9 9-158); details: protein: recombinant; tags: GST; chain copies: 2; dsDNA, one strand shown
T10 sequence: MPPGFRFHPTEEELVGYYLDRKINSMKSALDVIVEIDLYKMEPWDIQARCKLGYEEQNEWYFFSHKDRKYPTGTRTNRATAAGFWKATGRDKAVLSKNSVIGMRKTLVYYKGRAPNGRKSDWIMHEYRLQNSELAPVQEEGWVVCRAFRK
Method in brief: as §1

GST-NTL8 NAC domain = molecular target: T11, GST-NTL8 NAC domain (Arabidopsis thaliana, UniProt Q9XIN7 14-156); details: protein: recombinant; tags: GST; chain copies: 2; dsDNA, one strand shown
T11 sequence: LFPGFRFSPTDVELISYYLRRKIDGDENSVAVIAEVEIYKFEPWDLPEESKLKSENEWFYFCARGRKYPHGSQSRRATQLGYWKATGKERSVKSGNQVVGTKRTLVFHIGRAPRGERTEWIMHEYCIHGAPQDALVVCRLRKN
Method in brief: as §1

GST-WRKY1(266-371) = GST-WRKY1(266-371) (Arabidopsis thaliana, UniProt Q9SI37 266-371); details: protein: recombinant; tags: GST; dsDNA, one strand shown
Sequence of GST-WRKY1(266-371) (Q9SI37 266-371): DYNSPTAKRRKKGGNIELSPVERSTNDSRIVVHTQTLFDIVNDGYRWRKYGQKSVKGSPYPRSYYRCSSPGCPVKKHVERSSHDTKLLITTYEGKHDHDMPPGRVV
Method in brief: as §1

| Sequence | binding signal (GST-ANAC092(1-176)) | binding signal (GST-NTL6(1-168)) | binding signal (GST-ANAC019 NAC domain) | binding signal (GST-ANAC055(1-171)) | binding signal (GST-ATAF1 NAC domain) | binding signal [1] | binding signal (GST-NAP(1-166)) | binding signal (GST-NST2(1-184)) | binding signal (GST-SND1(1-203)) | binding signal (GST-VND3 NAC domain) | binding signal (GST-VND7 NAC domain) | binding signal (GST-NTL8 NAC domain) | binding signal (GST-WRKY1(266-371)) |
| --- | --- | --- | --- | --- | --- | --- | --- | --- | --- | --- | --- | --- | --- |
| ACACGCTA | 0.484 E-score | 0.0935 E-score | 0.16 E-score | 0.193 E-score | 0.116 E-score | 0.49 E-score | 0.194 E-score | 0.4 E-score | 0.438 E-score | 0.079 E-score | 0.104 E-score | – | – |
| TGACGTAA | 0.449 E-score | – | 0.368 E-score | 0.364 E-score | 0.407 E-score | 0.441 E-score | 0.389 E-score | 0.385 E-score | 0.482 E-score | 0.406 E-score | 0.392 E-score | 0.0784 E-score | 0.178 E-score |
| ATACGTAA | 0.462 E-score | 0.175 E-score | 0.476 E-score | 0.451 E-score | 0.407 E-score | 0.45 E-score | 0.461 E-score | 0.331 E-score | 0.393 E-score | 0.462 E-score | 0.458 E-score | – | – |
| AGACACGC | 0.364 E-score | – | 0.0909 E-score | 0.0867 E-score | 0.165 E-score | 0.42 E-score | 0.0846 E-score | 0.107 E-score | 0.215 E-score | 0.0792 E-score | 0.165 E-score | 0.0629 E-score | 0.084 E-score |
| ACGTAATC | 0.464 E-score | 0.0901 E-score | 0.453 E-score | 0.411 E-score | 0.38 E-score | 0.462 E-score | 0.443 E-score | 0.356 E-score | 0.424 E-score | 0.427 E-score | 0.44 E-score | – | – |
| CAACACGC | 0.418 E-score | – | 0.304 E-score | 0.227 E-score | 0.172 E-score | 0.436 E-score | 0.252 E-score | 0.229 E-score | 0.259 E-score | 0.162 E-score | 0.218 E-score | 0.0505 E-score | 0.125 E-score |
| AGTTTGAC | – | 0.0778 E-score | 0.068 E-score | 0.118 E-score | 0.122 E-score | – | – | – | 0.069 E-score | 0.0521 E-score | 0.095 E-score | – | 0.48 E-score |
| GAGACGTA | 0.194 E-score | – | 0.432 E-score | 0.395 E-score | 0.411 E-score | 0.331 E-score | 0.396 E-score | 0.236 E-score | 0.322 E-score | 0.418 E-score | 0.413 E-score | – | 0.0734 E-score |
| CAAAGTCA | – | – | – | 0.0622 E-score | – | 0.0505 E-score | – | – | 0.0515 E-score | 0.0817 E-score | 0.0536 E-score | – | 0.454 E-score |
